Assay results taken from ChEMBL document CHEMBL4888484, “Replenishing the malaria drug discovery pipeline: Screening and hit evaluation of the MMV Hit Generation Library 1 (HGL1) against asexual blood stage Plasmodium falciparum ,using a nano luciferase reporter read-out” (2022).
Hit rate of the full screen: of about 4,800 compounds, about 410 (8.5%) showed an effect of 50% or more. The sample holds strong results, similar compounds and a random draw of the others, so the mix is not that of the screen.

Each compound was assayed on Plasmodium falciparum (assay: Confirmatory screen in NF54 pLDH assay, in single point, at 2uM, 72h). Settings: timepoint 72 hour.
Format: functional, Erythrocyte
For `Oc1cc(OCc2ccccc2F)ccc1-c1[nH]ncc1-c1ccccc1`, the “% Inhibition” value was 72%. For `Cc1c(NC(=O)c2n[nH]cc2Br)c(=O)n(-c2ccccc2)n1C`, the “% Inhibition” value was 7%. `Cc1cc(N(C)CCC2CC2)nc([C@H](C)N(C)CCC2CC2)n1` was tested, and the “% Inhibition” value was 61%. `CNc1nc(N2C[C@H](C)[C@@](O)(C3CC3)C2)nc2c1CCC2` was tested, and the “% Inhibition” value was 1%. With `CCn1c(=O)c(N2CCC(C(=O)N3CCN(c4ccccc4F)CC3)CC2)nc2cccnc21` the “% Inhibition” value was -9%. With `O=C([C@H]1CCCN(C(=O)N2CCc3sccc3C2)C1)N1CCc2[nH]ncc2C1` the “% Inhibition” value was -7%. For `COC(=O)C12CCC(C(=O)NC[C@H]3CCCOC3)(CC1)CC2`, the “% Inhibition” value was 2%. With `O=C(Nc1ccc2c(c1)cc(C(=O)Nc1ccc(C(F)(F)F)cc1)n2Cc1cccc(F)c1)c1ccccc1Cl` the “% Inhibition” value was -25%. `COc1ccc(Nc2ncc(Cc3ccccc3C)s2)cc1` was tested, and the “% Inhibition” value was 4%. In the case of `COc1ccc(NC(=O)[C@@H](C)C2CCOCC2)cc1`, the “% Inhibition” value is reported as -5%. With `Cc1cc(=O)n(CC(=O)Nc2ccc(Cl)c(C(F)(F)F)c2)c(-c2ccc(F)cc2)n1` the “% Inhibition” value was 0%. In the case of `O=C(Nc1cnc2ccccc2c1)c1ccccc1C(=O)c1ccc(F)cc1`, the “% Inhibition” value is reported as 94%. `CN(C)CC(O)COc1ccc(S(=O)(=O)c2ccc(OCC(O)CN(C)C)c(Cl)c2)cc1Cl` (stereo unspecified) was tested, and the “% Inhibition” value was 61%. With `C[C@H](C(=O)Nc1ccc(F)cc1Cn1ccsc1=O)C1CC1` the “% Inhibition” value was -14%. `COc1ccc2cc3n(c2c1)C[C@](C(=O)NC1CCCCCC1)(c1ccccc1)N(Cc1ccc(OC(C)C)cc1)C3=O` was tested, and the “% Inhibition” value was -23%. `Cc1cc([C@H](Nc2ccccn2)c2cccnc2)c(NC(=O)c2ccccc2)s1` was tested, and the “% Inhibition” value was 4%. For `O=C(CN1C(=O)C[C@H](Cc2ccc(F)cc2)C1=O)N1CCNC1=O`, the “% Inhibition” value was 9%. `CN1c2cc(C(=O)N3CCN(c4ccccc4Cl)CC3)ccc2C(=O)N2CCCC[C@H]21` was tested, and the “% Inhibition” value was 5%. For `Cc1ccccc1Cn1cnc2c1c(=O)n(C1CCCCC1)c(=O)n2-c1ccccc1Cl`, the “% Inhibition” value was 82%. `Cc1ccc(O)c(CNc2ccc3c(c2)OCC3(C)C)n1` was tested, and the “% Inhibition” value was -19%. With `CCCN1CCN(CCCNC(=O)c2ccc(Cl)c(-n3c(C)nc4cccnc43)c2)CC1` the “% Inhibition” value was 13%. For `Cc1cc(C(=O)NCc2nc3ccccc3s2)c(C)o1`, the “% Inhibition” value was 7%. `O=C(Cn1c(=O)n(-c2cc(F)cc(F)c2)c(=O)c2sccc21)NCc1ccc(F)cc1F` was tested, and the “% Inhibition” value was -2%. `Cc1cc(N(CCO)C2CC2)nc(C2CC2)n1` was tested, and the “% Inhibition” value was -18%. For `O=C(NC(C1CC1)C1CC1)c1ccsc1`, the “% Inhibition” value was -23%. `Cc1ccn(-c2ccc(C(=O)NC3CCCC3)cn2)n1` was tested, and the “% Inhibition” value was -9%. In the case of `CC(C)(C)C1CC(NC(=O)C2CC=CC2)CCO1` (stereo unspecified), the “% Inhibition” value is reported as -1%. In the case of `Cc1cccc(-c2nc(C[N+]3(Cc4nc(-c5cccc(C)c5)oc4C)CCCC3)c(C)o2)c1`, the “% Inhibition” value is reported as 55%. `C[C@H](NC(c1ccccc1)c1ccccc1)c1nnc(-c2cccs2)o1` was tested, and the “% Inhibition” value was 7%. `Cc1ccnc(CNC(=O)N[C@H]2CCc3ccc(F)cc32)c1` was tested, and the “% Inhibition” value was -12%. With `COc1ccc(CC(=O)Nc2cc(C)n(-c3cccc(Cl)c3)n2)cc1` the “% Inhibition” value was 93%. With `O=C(NCc1ccco1)c1nc(-c2ccncc2)cs1` the “% Inhibition” value was 10%. With `COc1cc(=O)c(C(=O)NCCN2CCCCC2)nn1-c1ccc(F)cc1` the “% Inhibition” value was 0%. For `CCOC(=O)C1CCN(C(=O)c2nc(-c3ccc(N4CCCC4)nc3)no2)CC1`, the “% Inhibition” value was 12%. `Cc1ccc(OCCNc2cc([C@H]3C[C@H](N)C3)nc(C3CC3)n2)cc1C` was tested, and the “% Inhibition” value was 25%. With `CCCOC(=O)c1cc(NC(=O)c2ccc3ccccc3c2)ccc1N1CCOCC1` the “% Inhibition” value was -11%. For `Cc1cc(-c2cc(O)cc(CC[C@H]3CCCCN3)c2)ccn1`, the “% Inhibition” value was 91%. `Cc1nn(Cc2ccccc2)c2nc(C3CC3)cc(C(=O)N3CCOCC3)c12` was tested, and the “% Inhibition” value was 1%. `COc1ccc(-c2noc(Cn3c(=O)c4ccccc4n(CC(=O)NCCc4ccc(OC)c(OC)c4)c3=O)n2)cc1` was tested, and the “% Inhibition” value was 6%. For `CCOc1cc([C@H]2Nc3ccccc3C(=O)N2c2ccccc2)ccc1OCc1ccc(F)cc1`, the “% Inhibition” value was -4%. With `Cc1ccc(C)c(NC(=O)N2CC(n3cnnc3-c3ccccc3)C2)c1` the “% Inhibition” value was 0%. For `Cc1ccc(CN2CCN(C[C@@H](O)Cn3c4ccccc4n4c(=O)cc(C)c(C#N)c34)CC2)c(C)c1`, the “% Inhibition” value was 96%. With `FC(F)(F)C1CCCC(NCc2c[nH]nc2-c2cccnc2)C1` (stereo unspecified) the “% Inhibition” value was 3%. `O=C(NC1CCCNC1=O)NC1CCCC1c1ccc(Cl)cc1` (stereo unspecified) was tested, and the “% Inhibition” value was 10%. In the case of `O=C(N[C@H]1CCOC1=O)OCc1ccccc1`, the “% Inhibition” value is reported as -4%. In the case of `O=S1(=O)CCN(C2CCN(Cc3c(F)cccc3F)CC2)CC1`, the “% Inhibition” value is reported as 14%. In the case of `COc1ccc(C(=O)Nc2ccc3c(c2)C(=O)Nc2cccnc2O3)cc1OC`, the “% Inhibition” value is reported as 26%. With `O=c1nc2n(nc1-c1ccccc1)C1(CCC1)Nc1ccccc1-2` the “% Inhibition” value was 60%. With `O=C(Nc1ccc(N2CCOCC2)cc1)Nc1ccc(F)cc1F` the “% Inhibition” value was 7%. `Cc1cnc([C@H](C)NC(=O)c2conc2C(C)(C)N)s1` was tested, and the “% Inhibition” value was 9%. `C[C@]1(CCc2ccc(O)cc2)Nc2ccccc2-c2nc(=O)c(-c3ccc(F)cc3)nn21` was tested, and the “% Inhibition” value was -12%. `COc1cc(=O)c(C(=O)N2CCCCCC2)nn1-c1ccc(F)c(F)c1` was tested, and the “% Inhibition” value was 10%. In the case of `N#Cc1cccc(CNCC2(N3CCOCC3)CCCCC2)c1`, the “% Inhibition” value is reported as -4%. With `Cc1cc(C)n(CCC(=O)N2CC[C@H](c3nc(C4CCOCC4)no3)C2)n1` the “% Inhibition” value was 9%. With `Cn1ccc(C2=Nc3ccccc3NC(=O)C2)n1` the “% Inhibition” value was -4%. For `C#CCN(CCCc1ccccc1C)[C@H]1CCS(=O)(=O)C1`, the “% Inhibition” value was -23%. For `NC(=O)c1ccc(C(F)(F)F)n(CC(=O)N(Cc2ccc(F)cc2)C2CCCCC2)c1=O`, the “% Inhibition” value was -6%. `COc1ccc(NC(=O)CN2N=C(C(=O)Nc3ccc(F)cc3)CCC2=O)cc1` was tested, and the “% Inhibition” value was -1%. For `Brc1cncnc1NC1CC1`, the “% Inhibition” value was 9%. In the case of `O=C(NCC1CC12CCc1ccccc12)NC1CC2CCC1O2` (stereo unspecified), the “% Inhibition” value is reported as 1%. For `Cc1ccc(C)c(C(=O)Cn2nc3ccc(-c4ccc(Cl)cc4)nn3c2=O)c1`, the “% Inhibition” value was 6%. With `CC(C)(C)OC(=O)Cn1cc(CO)nn1` the “% Inhibition” value was 10%. `CC(C)(C)NC(=O)CNC(=O)c1cccc(F)c1` was tested, and the “% Inhibition” value was -8%. `Cn1cc(CN2CCC(C(=O)NCCCN3CCCCC3)CC2)c2cc(Cl)ccc21` was tested, and the “% Inhibition” value was -8%. With `O=C(NCC(F)(F)F)Nc1ccc(CO)cc1` the “% Inhibition” value was 3%. `CCc1nc2cc(N3CCC(C(=O)Nc4ccc5c(c4)OCO5)CC3)cnc2nc1CC` was tested, and the “% Inhibition” value was 8%. In the case of `Cn1c(=O)c2c(-c3ccc(Cl)cc3)n(-c3cccc4cccc(N)c34)cc2n(C)c1=O`, the “% Inhibition” value is reported as 91%. `COc1ccc(Cl)cc1C(=O)Nc1cc(C2CC2)nn1-c1nc(C)cc(=O)[nH]1` was tested, and the “% Inhibition” value was 72%. With `CCNC(=O)c1ccc(-c2nc(CS(=O)(=O)c3ccccc3)c(C)o2)cc1` the “% Inhibition” value was -10%. `CC(=O)Nc1ccc(NC(=O)CCC(C)C)cc1` was tested, and the “% Inhibition” value was -6%. In the case of `Oc1ccc(-c2nnc(-c3ccc(O)cc3)nn2)cc1`, the “% Inhibition” value is reported as 22%. `Cc1ccc(C(=O)N[C@@H](C)CCc2ccccc2)cc1S(=O)(=O)N1CCN(C)CC1` was tested, and the “% Inhibition” value was -22%. `O=S(=O)(Nc1nncs1)c1cccs1` was tested, and the “% Inhibition” value was -10%. For `O=C(Nc1ccccc1-c1nnc[nH]1)c1ccc(F)c(Cl)c1`, the “% Inhibition” value was 2%. For `O=C(CN1CCC(c2ccc(F)c(F)c2)CC1)NCc1cccnc1`, the “% Inhibition” value was -8%. In the case of `CCc1ccc(C(=O)N2CC[C@H](CC(=O)NCc3ccccc3)C2)cc1`, the “% Inhibition” value is reported as 10%. `Cc1ccc(-c2nn(Cn3nc(C)c(Cl)c3C)c(-c3ccc(C)cc3)c2Br)cc1` was tested, and the “% Inhibition” value was -12%. With `O=C(O)Cc1cccc(NC(=O)C2C3Cc4ccccc4C32)c1` (stereo unspecified) the “% Inhibition” value was 2%. With `NC(=O)C(NC(=O)c1cccc(Cl)c1)C(N)=O` the “% Inhibition” value was 85%. `CC(=O)N(Cc1ccccc1)c1ccc2c(c1)nc(Cn1nc(C)cc1C)n2C` was tested, and the “% Inhibition” value was 5%. For `Cc1cc(=O)[nH]c(-n2nc(C3CC3)cc2NC(=O)C(C)(C)Oc2ccc(Cl)cc2)n1`, the “% Inhibition” value was 82%. For `COc1ccc(-n2nc(C(=O)N3CCOCC3)c(=O)cc2OC)cc1`, the “% Inhibition” value was 3%. With `CC(=O)N(CCN1CCOCC1)[C@H]1CCN(S(=O)(=O)c2cccc(Cl)c2)C1` the “% Inhibition” value was 9%. In the case of `CC(C)NC(=O)C(=O)Nc1nccs1`, the “% Inhibition” value is reported as -19%. In the case of `COc1ccc(OCC(=O)Nc2ccc(N3CCn4c(nc5cc(Cl)ccc54)C3)cc2OC)cc1`, the “% Inhibition” value is reported as -5%. For `Cc1c(CN(C)C(=O)Cn2ncc(Br)c2C)cnn1C`, the “% Inhibition” value was 4%. `CC1C(Cc2ccccc2)CCN1C(=O)c1cnc(C(F)(F)F)nc1` (stereo unspecified) was tested, and the “% Inhibition” value was 14%. With `O=C1CCCN1c1ccc(-c2csc(C3CC3)n2)cc1` the “% Inhibition” value was -12%. `Cc1ccc(C(=O)C[n+]2cc(-c3ccc(-c4ccccc4)cc3)n(C)c2N)cc1` was tested, and the “% Inhibition” value was 4%. `Cc1ccc(-c2cc(O)cc(CC[C@H]3CCCCN3)c2)c(C)n1` was tested, and the “% Inhibition” value was 66%. With `N[C@H]1C[C@@H](c2cc(N3CCN(C4CCCCC4)CC3)nc(N3CCCC3)n2)C1` the “% Inhibition” value was 50%. In the case of `COc1cc(NC(=O)c2cc(-c3cccc4ccccc34)[nH]n2)cc(OC)c1OC`, the “% Inhibition” value is reported as 10%. In the case of `Cc1noc(C)c1CN1CCCN(C(=O)c2n[nH]c3ccccc23)CC1`, the “% Inhibition” value is reported as 7%. `O=C(Nc1nc2cccc(Cl)c2o1)c1cccc(F)c1` was tested, and the “% Inhibition” value was 92%. For `Cc1ccc(CC[C@H]2Nc3ccccc3C(c3ccccc3)(c3ccccc3)O2)o1`, the “% Inhibition” value was 66%. In the case of `O=C([C@@H]1CCCN1c1ncc(C(F)(F)F)cc1Cl)N1Cc2ccccc2C1`, the “% Inhibition” value is reported as -18%. `Cc1ccc(NC(=O)COC(=O)c2nccc3ccccc23)cc1` was tested, and the “% Inhibition” value was 11%. `CNCc1cc(OC)c(OC)cc1Cl` was tested, and the “% Inhibition” value was 11%. `O=C(O)c1cc(-c2ccc3c(c2)OCCO3)nc2c(Br)cc(Br)cc12` was tested, and the “% Inhibition” value was 3%. `CCN(C(C)=O)c1nc(CN2C(=O)N[C@](C)(c3ccc(F)cc3Br)C2=O)cs1` was tested, and the “% Inhibition” value was 9%. In the case of `CC(C)C(NC(=O)c1ccccc1F)C(=O)NC1CCC(N(C)C)C1` (stereo unspecified), the “% Inhibition” value is reported as -9%.
